# Compound activity as filed in PubChem BioAssay.
# Compounds with a hit are over-represented: about 18% of the library has one in this group of screens.
# DT40 TDP1 CPT: qHTS for Inhibitors of human tyrosyl-DNA phosphodiesterase 1 (TDP1): qHTS in cells in presence of CPT | 12% of 420,000 active | chicken DT40 Tdp1-/-;hTDP1 cells + 20 nM CPT, ATP luminescence, 48 h | Potency, µM (highest dose often 46.2 µM), hits mostly inhibitors; also: nearly all actives have a fitted effect of over 55% in size
#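 Chicken DT40 Tdp1-/- cells stably complemented with human TDP1 were seeded at 400 cells/well in medium containing 20 nM camptothecin, exposed to pin-transferred compounds, and grown at 37 °C for at least 48 hr. Viability was read as ATP luminescence.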
# Six1-Eya2 blk: qHTS Assay for Inhibitors of the Six1/Eya2 Interaction | AlphaScreen GST-Six1/His-Eya2 binding, biochemical; active compounds read low | Homeobox protein SIX1 (Homo sapiens) + Protein phosphatase EYA2 (Homo sapiens), … | activity change, % (concentration not given with the values) | AID 651725, 2012 | 0.56% of 360,000 active; in the data active = activity change below about -65%; inconclusive = mostly about -30% to -63%
#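 Homogeneous AlphaScreen proximity assay pairing GST-Six1 with His-tagged Eya2 (added as 5X mix: 250 nM and 500 nM) in 50 mM Tris pH 8.0, 300 mM NaCl, 1 mM TCEP. Glutathione donor and nickel acceptor beads; 1 h, 37 °C, dark.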
# CtBP-E1A blk: qHTS Assay for Inhibitors of the CtBP/E1A Interaction; CtBP / adenovirus E1A interaction (AlphaScreen); AlphaScreen GST-E1A/His-CtBP binding, 1536-well; active compounds read low; activity change, % (test concentration not listed); 0.49% of 340,000 active; AID 651724, 2012; in the data active = activity change below about -65%; inconclusive = mostly about -30% to -63%
#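 Homogeneous bead-based format: GST-tagged E1A captured on glutathione donor beads, His-tagged CtBP on nickel acceptor beads; compounds precede bead addition by 2 h at 37 °C.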
# DT40 TDP1 no CPT: qHTS for Inhibitors of human tyrosyl-DNA phosphodiesterase 1 (TDP1): qHTS in cells in absence of CPT; DT40 Tdp1-/- hTDP1 cells, no CPT, ATP luminescence, 48 h; 15% of 420,000 active; Potency, µM (highest dose often 46.2 µM), usual class: inhibitors; AID 686978, 2013; also: nearly all actives have a fitted effect of over 55% in size
#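 Seeded 400 DT40-hTDP1 cells/well (vehicle DMSO, no 20 nM CPT); pinned compounds; ≥48 hr at 37 °C; CellTiter-Glo luminescence as viability measure.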
# TDP1 block: qHTS Assay for Inhibitors of Tyrosyl-DNA Phosphodiesterase (TDP1); Tyrosyl-DNA phosphodiesterase 1 (Homo sapiens), Q9NUW8; recombinant TDP1, AlphaScreen DNA substrate cleavage; Potency, µM (series often up to 130 µM), usual class: inhibitors; 0.28% of 350,000 active; also: nearly all actives have a fitted effect of over 40% in size
# Target sequence (Q9NUW8 whole entry, looked up): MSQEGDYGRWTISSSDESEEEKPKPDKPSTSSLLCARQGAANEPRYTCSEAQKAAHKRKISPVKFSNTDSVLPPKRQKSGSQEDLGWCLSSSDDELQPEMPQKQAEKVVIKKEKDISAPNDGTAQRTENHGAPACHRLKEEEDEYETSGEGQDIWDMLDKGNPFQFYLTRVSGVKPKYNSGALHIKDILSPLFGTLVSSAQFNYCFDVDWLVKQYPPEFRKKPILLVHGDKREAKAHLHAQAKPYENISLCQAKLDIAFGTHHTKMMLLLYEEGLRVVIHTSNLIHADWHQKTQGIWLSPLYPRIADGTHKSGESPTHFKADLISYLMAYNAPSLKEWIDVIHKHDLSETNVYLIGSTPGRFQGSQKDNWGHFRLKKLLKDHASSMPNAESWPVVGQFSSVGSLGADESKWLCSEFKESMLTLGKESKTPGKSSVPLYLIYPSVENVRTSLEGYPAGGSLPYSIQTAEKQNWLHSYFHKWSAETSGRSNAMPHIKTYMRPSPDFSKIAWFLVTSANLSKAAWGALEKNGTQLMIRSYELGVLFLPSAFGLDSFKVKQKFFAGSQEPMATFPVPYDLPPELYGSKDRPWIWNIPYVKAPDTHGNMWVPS
#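 Enzyme-compound mixtures sat 15 min at room temperature, followed by a 5 min reaction with 15 nM final substrate and 10 min with AlphaScreen beads. Recombinant human Tdp1 was used at 1 nM final.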
# IL-1B inflam inh: qHTS for Inhibitors of Inflammasome Signaling: IL-1-beta AlphaLISA Primary Screen | THP-1 LPS/ATP IL-1B secretion, AlphaLISA, 16 h; active compounds read low | activity change, % at 57.5 µM | 4.7% of 360,000 active; in the data active = activity change below about -50%; inconclusive = mostly about -30% to -49%
#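 THP-1 cells pretreated 1 hr with compounds (up to 57.5 uM final), then stimulated with LPS (250 ng/mL final) plus ATP (1.25 mM final); secreted IL-1B measured by AlphaLISA after 16 hr, decreased signal indicating inhibition.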
# A number is an active result; - = inactive; ? = inconclusive; . = no result given; [ ] = dose if it differs, or a comment. Unless noted, calls follow the shape of the dose curve; as a rule, active = well fitted curve in the direction sought with a large enough effect; inconclusive = small, poorly fitted or top-dose-only effect, or another doubt; inactive = no such curve, though single readings can be large; an effect the other way counts as inactive or inconclusive.
SMILES,DT40 TDP1 CPT,Six1-Eya2 blk,CtBP-E1A blk,DT40 TDP1 no CPT,TDP1 block,IL-1B inflam inh
COc1ccc(CN2CCCC(CO)(Cc3cccc(Cl)c3)C2)cc1OC (centres undefined),-,-,-,21µM,.,-
COc1cc(CNc2ccc3[nH]c(=O)[nH]c3c2)ccc1OCc1ccc(F)cc1Cl,?,-,-,?,-,?
O=C(Cc1ccccc1)NNC(=O)C1CC=CCC1 (centres undefined),-,-,-,-,-,-
Cc1ccc(-c2nc3ccccc3o2)cc1NC(=S)NC(=O)c1cc2ccccc2o1,15µM,-,-,15µM,-,-
Cc1nc2scc(C)n2c(=O)c1S(=O)(=O)Nc1ccc(F)cc1,-,-,-,-,-,-
CC(C)Cn1c(N)c(C(=O)COC(=O)c2cc(-c3ccccc3)nc3ccccc23)c(=O)n(C)c1=O,20.6µM,-,.,16.4µM,-,-
O=C(NCC1Cc2cccc(-c3ncccn3)c2O1)C1CCOC1 (centres undefined),-[9.04 µM],.,.,-,.,.
O=c1c2cccnc2n(Cc2ccc(Cl)cc2)c(=O)n1Cc1ccc(F)cc1,?,.,.,8.2µM,-,.
COc1ccc2oc(=O)c(-c3cn4c(n3)sc3cc(F)ccc34)cc2c1,-,.,.,-,-,.
FC(F)(F)c1cccc(NC(=S)Nc2cccc(NC(=S)Nc3cccc(C(F)(F)F)c3)n2)c1,29µM,-,-,21µM,-,-86
CCOc1ccc(NC(=O)Nc2ccc3nsnc3c2)cc1,?,-,-,?,-,?
CC(C)[C@@H](CC(=O)N[C@@H]1CCNC[C@H]1C(=O)N[C@H](CC(=O)N[C@@H](CCC(=O)O)CC(=O)O)Cc1c[nH]c2ccccc12)NC(=O)C[C@H](Cc1c[nH]c2ccccc12)NC(=O)[C@@H]1CNCC[C@H]1N,.,.,.,.,-,.
Cc1cccc(CSCCNC(=O)CN(c2cc(C)cc(C)c2)S(C)(=O)=O)c1,?,-,-,?,-,-
Cc1cc(N)n2nc(-c3ccccc3)c(-c3ccccc3)c2n1,1.46µM,-,.,1.64µM,-,-
O=C(NC(c1ccccc1)c1ccc2ccccc2n1)C1CCN(Cc2ccc(Oc3ccccc3)cc2)CC1 (centres undefined),?,-,-,?,.,?
c1ccc(-c2nnnn2-c2ccccc2)cc1,-,-,-,-,.,-
CC(=O)NC1=NN(C(C)=O)C(C)(c2ccccc2)S1 (centres undefined),5.8µM,-,-,5.8µM,.,-
COc1ccc(-c2nc(NC(=O)C3=NN(c4cccc(C)c4)C(=O)CC3)sc2C)cc1,23.1µM,-,.,?,-,-
Cn1c(SCc2ccccc2)nc(C(F)(F)F)cc1=O,-,-,-,-,-,-
Oc1ccccc1-c1cc(-c2ccc3c(c2)OCCO3)n[nH]1,?,-,-,?,-,-61
COc1ccc(OC)c(-c2cc(C3CCN(c4cc(Cl)nc(N)n4)CC3)[nH]n2)c1,13µM,-,-,21µM,-,-
COc1ccccc1C(=O)Nc1cc2c(cc1N1CCCC1)n(C)c(=O)c(=O)n2C,-,.,.,?,-,.
CCCCCC(=O)O/N=C(\C)c1ccn(S(=O)(=O)c2ccccc2)c1,15µM,-,-,-,.,-
O=C(Nc1ccc(S(=O)(=O)NC2=NCCCCC2)cc1)c1ccc(Cl)c([N+](=O)[O-])c1,?,-,-,23.1µM,-,-95.9
CS(=O)(=O)c1nc(S(=O)(=O)c2ccc(Cl)cc2)c(NCCN2CCOCC2)s1,-,-,-,-,-,-52
SMILES,DT40 TDP1 CPT,Six1-Eya2 blk,CtBP-E1A blk,DT40 TDP1 no CPT,TDP1 block,IL-1B inflam inh
Cc1cc(C)cc(N(C(=O)c2ccco2)C(C(=O)NC2CCCC2)c2ccncc2)c1 (centres undefined),-,-,-,-,?,-
NS(=O)(=O)c1cccc(NC(=O)CCCC2CCCCC2)c1,-,-,-,-,-,-
Nc1[nH]c(C(=O)c2ccccc2)c(-c2ccc(F)cc2)c1C(=O)NCCc1c[nH]c2ccccc12,?,-,-,23µM,.,?
Cc1csc(SCC(=O)c2c(N)n(CC(C)C)c(=O)n(C)c2=O)n1,16µM,-,-,21µM,-,-
CCOc1cc(/C=N/NC(=O)c2cc(-c3cccc(OC)c3)nc3ccccc23)ccc1O,8.2µM,?,?,1.3µM,.,-
CCCC(C(=O)Nc1ccc(S(=O)(=O)N2CCCC2)cc1)c1ccccc1 (centres undefined),20.6µM,-,-,?,-,-
CN1CCN(C2=Cc3ccccc3Sc3cc(F)c(F)cc32)CC1,?,-,-,?,-,-62.2
Cc1nc(Cl)nc(N(C)c2ccccc2)c1[N+](=O)[O-],?,-,-,?,-,-82
Fc1cccc(CSc2ncnc3c2ncn3C2CCCCO2)c1 (centres undefined),?,-,-,?,.,-
COc1ccc(C)cc1Nc1nc(-c2ccccc2O)nc2ccccc12,-,-,-,-,.,-
Cc1cc(Nc2cccc(O)c2)c2cccc(Br)c2n1,-,.,.,-,-,.
COc1ccc(NS(=O)(=O)c2ccc3nc(COc4cccc5ccccc45)[nH]c3c2)cc1,16µM,-,-,21µM,-,-
O=C(Nc1cccc(-c2nc3ccccc3o2)c1)c1ccc(N2C(=O)C3C4C=CC(C4)C3C2=O)cc1 (centres undefined),7.3µM,-,-,8.2µM,-,-
Cc1ccc(NS(=O)(=O)c2ccc3[nH]c4c(c3c2)CCCCCC4)cc1,26µM,.,.,?,-,.
CCCCC(=O)Nc1ccc(OCc2cc(=O)n3c(C)csc3n2)cc1,?,.,.,?,-,.
CCOC(=O)c1ccc(N=Cc2nc(-c3ccccc3)oc2OC(C)=O)cc1,9.2µM,-,-,6.5µM,-,-
O=C(Nc1ccccc1OC(F)F)c1cc2c(s1)CCC2,-,-,.,-,-,-
COc1ccc2cc(C(=O)C3CCCN(C(=O)Cc4c(C)noc4C)C3)ccc2c1 (centres undefined),23µM,-,-,21µM,-,-
Cc1c(C(=O)NCCC#N)sc(=O)n1Cc1ccc(F)cc1,-,-,-,-,.,-
CNC(=O)C1CCC(=O)N1Cc1ccccc1Cl (centres undefined),-,-,-,-,-,-
O=C(CSc1nc2ncccc2[nH]1)NCCc1ccccc1,-,-,-,-,.,-
O=c1oc2ccc(Br)cc2cc1S(=O)(=O)c1ccc(F)cc1,-,-,-,-,-,-77.8
